High-throughput results: PubChem BioAssay, several laboratories
A selection: hits, their analogues and other compounds. The true share with any hit is near 1.6%.
UBC9 SUMO inh = blocks human SUMOylation mediated by UBC9. inhibition, % at 35 µM. HTRF SUMOylation assay, SAE1/SAE2 + UBC9, in vitro. P63279. 290,000 tested, 0.36% active; in the data active = inhibition above about 50%, passing the limit was not always enough
Target sequence (P63279 whole entry, looked up): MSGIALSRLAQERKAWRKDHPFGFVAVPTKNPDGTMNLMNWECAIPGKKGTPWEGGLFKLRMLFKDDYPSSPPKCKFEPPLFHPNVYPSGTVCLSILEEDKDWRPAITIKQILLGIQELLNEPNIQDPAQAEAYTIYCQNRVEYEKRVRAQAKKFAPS
NSD2 inh = NSD2 (human) methyltransferase inhibition | NSD2 peptide methylation, AlphaScreen, 120 min | 310,000 tested, 0.54% active | O96028 | inhibition, % at 12.5 µM; in the data active = inhibition above about 50%
Casp6 inh = caspase-6 (human) enzyme inhibition; purified caspase-6, Z-VEID-R110 cleavage fluorescence; inhibition, % at 12.5 µM; AID 686996; 350,000 tested, 0.53% active; P55212;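 active = mean inhibition across replicates at least about 35%, with every replicate also reaching that limit, limit read from the data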;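 note: 0% = median of neutral control wells and 100% = no fluorescence left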
Target sequence (P55212 24-179 limits assumed): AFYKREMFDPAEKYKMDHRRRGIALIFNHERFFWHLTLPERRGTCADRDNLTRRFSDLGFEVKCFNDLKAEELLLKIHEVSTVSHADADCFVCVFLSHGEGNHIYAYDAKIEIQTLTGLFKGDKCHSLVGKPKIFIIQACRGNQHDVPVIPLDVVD
Target sequence (P55212 194-293 limits assumed): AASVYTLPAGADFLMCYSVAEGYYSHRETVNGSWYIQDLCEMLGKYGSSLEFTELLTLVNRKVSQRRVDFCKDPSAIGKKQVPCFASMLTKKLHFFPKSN
SIRT5 block = sirtuin-5 (human) deacylase inhibition. Q9NXA8. Purified SirT5, succinyl-peptide AMC, trypsin-coupled fluorescence. inhibition, % at 15 µM. 330,000 tested, 1.1% active; in the data active = inhibition above about 15%
Active calls of the source: *; u = inconclusive; x = no result given; ! = not active in a repeat.

SMILES | UBC9 SUMO inh | NSD2 inh | Casp6 inh | SIRT5 block
O=C(CCSc1nnc(-c2ccncc2)o1)Nc1ccccc1 | 14 | -7 | x | x
CCNC(=O)C[C@@H]1CC[C@@H]2[C@H](COc3ccc(NC(=O)Nc4ccc(C)cc4)cc3C(=O)N2C)O1 | x | x | -2 | -6
O=S(=O)(c1ccccc1)c1nc(-c2ccco2)oc1Nc1ccccc1 | 1 | -1 | -5 | -2
COc1ccccc1CN1[C@H](CO)[C@@H]2c3ccccc3N(C(=O)C3CCCC3)C[C@@H]21 | x | x | 2 | 8
CCC(=O)Nc1ccc2c(c1)C(=O)N(C)C[C@@H](OC)[C@@H](C)CN(C(=O)c1cnccn1)[C@H](C)CO2 | x | x | -2 | -3
COc1ccccc1CNC(=O)C[C@@H]1C=C[C@H](NC(=O)CN(C)C)[C@@H](CO)O1 | x | x | 4 | -2
O=C(Nc1ncccc1Cl)c1cc2ccccc2o1 | x | -3 | 0 | 20*
CC(=O)Nc1ccc(S(=O)(=O)/N=C2\C(=O)c3ccccc3C([O-])=C2n2cc[n+](-c3ccccn3)c2)cc1 | 50 | 46 | 68* | 3
CC(=O)c1cc(C)ccc1OC(=O)CCN1C(=O)C2C3c4ccccc4C(c4ccccc43)C2C1=O (configuration not stated) | -5 | -1 | x | x
C#Cc1ccc([C@@H]2C=C(C(=O)Nc3ccccc3)O[C@H](OCC)[C@H]2CCCO)cc1 | -13 | x | -1 | 6
CCOc1cc(C(=O)NC(CC(=O)O)c2ccc(OC3CCCC3)cc2)cc(OCC)c1OCC (configuration not stated) | 14 | 0 | -1 | 24*
CCS(=O)(=O)c1nc(S(=O)(=O)c2ccc(Cl)cc2)c(N2CCOCC2)s1 | 22 | -1 | 38* | -4
CCOC(=O)c1sc(NC(=O)CSc2nccn2C)nc1C | 15 | 2 | -2 | 16*
C[C@H](CO)N1C[C@H](C)[C@H](CN(C)Cc2ccc(C(=O)O)cc2)Oc2c(NC(=O)Nc3ccccc3)cccc2C1=O | x | x | 3 | 1
N#Cc1c(N2CCCC(O)C2)nc(N)c2c(N)nc3c(c12)CC(=O)N3C12CC3CC(CC(C3)C1)C2 (configuration not stated) | 99* | 26 | x | x
CCS(=O)(=O)C1=NN2C(=N)/C(=C\c3ccc(OCCOc4cccc(OC)c4)c(OC)c3)C(=O)N=C2S1 | 6 | 20 | 45* | 18*
O=C(C[C@H]1CC[C@H](NS(=O)(=O)c2ccc(F)cc2)[C@@H](CO)O1)NC1CCCCC1 | x | x | -1 | 1
Cc1ccc(C(=O)N/N=C\c2cccc(OC(=O)c3cccc(F)c3)c2)cn1 | 7 | -6 | 3 | 0
COc1cccc(C(=O)Oc2ccc(N3C(=O)CCC3=O)c(C)c2)c1 | 21 | -1 | 10 | 16*
CNC[C@H]1Oc2ccc(NC(=O)NC3CCCCC3)cc2C(=O)N([C@H](C)CO)C[C@H]1C | x | x | -2 | -1
Cc1ccc(-c2nc3ccccc3o2)cc1NC(=O)c1ccc2c(c1)OCO2 | 58* | -1 | x | x
O=C(c1ccc(Cl)cc1)C1CCCN(C(=O)c2csnn2)C1 (configuration not stated) | 12 | -1 | 2 | 112*
COc1ccc(S(=O)(=O)N(C)C[C@@H]2OCCCC[C@H](C)Oc3ccc(NS(=O)(=O)c4ccc(C)cc4)cc3C(=O)N([C@H](C)CO)C[C@@H]2C)cc1 | x | x | 1 | 24*
Cc1sc(N)nc1-c1ccc2c(c1)OCCO2 | -2 | 4 | -2 | 0
O=C(CCC(=O)OCc1ccc(Br)cc1)Nc1ccccc1 | 10 | -1 | 2 | 35*
SMILES | UBC9 SUMO inh | NSD2 inh | Casp6 inh | SIRT5 block
Cc1c(-c2ccc(OCCN3CCOCC3)cc2)c(=O)oc2ccc3ccccc3c12 | x | x | -3 | 19*
CO[C@H]1CN(C)C(=O)c2ccc(NS(=O)(=O)c3cn(C)cn3)cc2OC[C@H](C)NC[C@H]1C | x | x | x | -1
O=C(N[C@H]1CC[C@@H](CCn2cc(C3(O)CCCC3)nn2)O[C@@H]1CO)C1CCC1 | x | x | 1 | 0
O=C(NCC(c1ccco1)N1CCOCC1)c1ccc(F)cc1 (configuration not stated) | x | x | 1 | -5
CN(C)CCN(Cc1cccs1)S(=O)(=O)c1csc(C(N)=O)c1 | 2 | 0 | 25 | 33*
CNC(=O)COC(=O)c1cc(-c2ccco2)nc2ccccc12 | 63* | 2 | 34 | -13
CC1CCN(Cc2c(C(=O)N/N=C/c3ccccc3O)nnn2-c2nonc2N)CC1 | 54* | -4 | -7 | 1
C[C@@H]1CN([C@@H](C)CO)C(=O)Cc2cc(NS(=O)(=O)c3ccccc3)ccc2O[C@@H]1CN(C)Cc1ccc(Cl)c(Cl)c1 | x | x | -2 | -6
CN(c1ccc(OCC(=O)Nc2ccc(S(N)(=O)=O)cc2)cc1)S(=O)(=O)c1ccc(F)cc1 | x | 1 | 5 | -1
CCNC(=O)C[C@H]1CC[C@@H]2[C@H](COC[C@@H](O)CN2C(=O)c2cccnc2)O1 | x | x | -1 | -2
Nc1cc2nsnc2cc1Br | 100* | x | x | x
Cc1ccc(S(=O)(=O)N(C)C[C@H]2Oc3c(NC(=O)c4nc5ccccc5s4)cccc3C(=O)N([C@@H](C)CO)C[C@@H]2C)cc1 | x | x | -2 | -2
CCc1ccc(S(=O)(=O)/N=C2\C=C(Nc3ccc(C(=O)O)cc3)C(=O)c3ccccc32)cc1 | u | x | 97* | 2
CCCCCCCCCc1conc1C(=O)CP(=O)(OC)OC | x | -2 | 1 | x
CCCNC(=O)N(C)C[C@H]1Oc2ncc(C#CC3CC3)cc2C(=O)N([C@@H](C)CO)C[C@H]1C | x | x | -1 | -2
C[C@H]1CN([C@@H](C)CO)C(=O)c2c(c3ccccc3n2C)-c2ccccc2CO[C@@H]1CN(C)Cc1cccc2c1OCCCO2 | x | x | -1 | 19*
Cc1ccc(CNC(=O)/C(C#N)=C\c2ccc(N(C)C)cc2)cc1 | 54* | x | x | x
C[C@@H]1CN([C@@H](C)CO)C(=O)c2cc(C#CC3CC3)cnc2O[C@@H]1CN(C)C(=O)Nc1ccccc1 | x | x | -2 | -2
COc1cccc(-n2c(C)cc(/C=C3/C(=N)N4C(=NC3=O)SN=C4S(C)(=O)=O)c2C)c1 | 40 | 9 | 43* | 7
CCNC(=O)C[C@H]1CC[C@@H](NS(=O)(=O)c2ccc(F)cc2)[C@@H](CO)O1 | x | x | 0 | -5
COc1ccc(-n2c(O)c(/C=C3\C=Nc4ccccc43)c(=O)[nH]c2=O)cc1 | 29 | 46 | 1 | 39*
CCCNC(=O)Nc1ccc2c(c1)C(=O)N(C)C[C@@H](OC)[C@H](C)CN(Cc1cccnc1)[C@@H](C)CO2 | x | x | -9 | -50
C[C@H](CO)N1C[C@H](C)[C@@H](CN(C)C(=O)Cc2ccncc2)Oc2cc(C3=CCCC3)ccc2S1(=O)=O | x | x | -1 | -1
COc1ccccc1-c1ccc2c(c1)O[C@H](CN(C)S(=O)(=O)c1ccccc1)[C@@H](C)CN([C@@H](C)CO)S2(=O)=O | x | x | -3 | 20*
O=C(Oc1cccc(C(=S)N2CCOCC2)c1)c1ccc([N+](=O)[O-])cc1[N+](=O)[O-] | 2 | -1 | -4 | 101*
COc1ccc(S(=O)(=O)N2C[C@H](O)COC[C@H]3O[C@H](CC(=O)NCCCN(C)C)CC[C@@H]32)cc1 | x | x | -5 | 4
